Screening results: PubChem, several laboratories
Sampled rows, rich in hits. Any-hit rate of the full collection: about 1.6%.
MLLE-PAM2 inh = inhibitors of PABP1 MLLE–PAM2 peptide binding, primary screen, biochemical, fluorescence polarization, FITC-PAM2, GST-MLLE; AID 588489, 2011; inhibition, % at 20 µM; actives 0.36% (n = 360,000); in the data active means inhibition above about 35%, passing the limit was not always enough
PERK inh = block of dimerizer-induced PERK translation repression, primary screen, PERK inhibitor project, CHO PERK-DD cells, SEAP luminescence, HTS; inhibition, % at 5.6 µM; AID 1416, 2008; actives 0.17% (n = 220,000); CHO PERK-DD fusion, SEAP luminescence translation reporter;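 active means inhibition above the mean inhibition of all tested compounds plus 3 SD, set separately per screening campaign, cut at about 2.9% in these data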;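 further: PERK kinase domain activated by AP20187 dimerizer at 100 nM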
Target sequence (Q9NZJ5 whole entry, looked up, the tested form may be a part): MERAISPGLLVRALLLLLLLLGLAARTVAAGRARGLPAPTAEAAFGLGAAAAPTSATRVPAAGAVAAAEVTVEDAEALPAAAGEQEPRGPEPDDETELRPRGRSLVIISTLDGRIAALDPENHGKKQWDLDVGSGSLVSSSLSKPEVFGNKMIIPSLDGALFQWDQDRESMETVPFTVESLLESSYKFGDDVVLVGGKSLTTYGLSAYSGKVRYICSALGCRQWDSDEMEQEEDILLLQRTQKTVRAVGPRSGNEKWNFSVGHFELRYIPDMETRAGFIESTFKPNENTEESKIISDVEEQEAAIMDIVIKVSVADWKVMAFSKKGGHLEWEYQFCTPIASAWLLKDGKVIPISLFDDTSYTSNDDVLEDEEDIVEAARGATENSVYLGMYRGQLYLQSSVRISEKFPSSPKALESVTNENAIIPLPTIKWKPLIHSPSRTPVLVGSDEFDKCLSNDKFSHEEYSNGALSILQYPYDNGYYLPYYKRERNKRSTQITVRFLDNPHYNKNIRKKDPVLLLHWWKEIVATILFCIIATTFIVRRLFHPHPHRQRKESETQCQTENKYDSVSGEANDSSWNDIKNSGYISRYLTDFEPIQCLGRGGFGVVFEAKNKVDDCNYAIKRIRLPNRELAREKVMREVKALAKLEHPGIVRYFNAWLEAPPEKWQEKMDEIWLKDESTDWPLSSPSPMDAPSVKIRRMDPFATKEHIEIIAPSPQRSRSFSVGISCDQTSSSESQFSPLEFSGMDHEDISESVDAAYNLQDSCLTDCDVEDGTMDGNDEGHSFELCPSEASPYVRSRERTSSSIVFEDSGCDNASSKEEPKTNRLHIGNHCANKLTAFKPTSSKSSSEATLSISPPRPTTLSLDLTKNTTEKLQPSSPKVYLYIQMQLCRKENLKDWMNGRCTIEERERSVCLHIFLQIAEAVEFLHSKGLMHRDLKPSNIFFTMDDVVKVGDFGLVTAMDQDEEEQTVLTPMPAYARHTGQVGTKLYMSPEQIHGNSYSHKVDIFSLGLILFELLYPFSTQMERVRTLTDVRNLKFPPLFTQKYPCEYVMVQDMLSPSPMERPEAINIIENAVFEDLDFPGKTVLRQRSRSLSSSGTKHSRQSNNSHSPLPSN
eIF4H inh = human eIF4H binding inhibitors, primary screen, translation initiation inhibitor project, biochemical, uHTS, fluorescence polarization; eIF4H fluorescence polarization binding assay; inhibition, % at 35 µM; actives 0.94% (n = 290,000); Eukaryotic translation initiation factor 4H (Homo sapiens), Q15056;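 further: calls also rest on retests at 20 µM and on dose response follow-up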
eIF4E 4G PPI = eIF4E–eIF4G protein interaction inhibitors, primary screen, biochemical, uHTS, TR-FRET, eIF4GI fragment. Eukaryotic translation initiation factor 4E (Mus musculus) + Eukaryotic translation …. actives 0.37% (n = 220,000). inhibition, % at 21.7 µM. TR-FRET eIF4E-eIF4GI(517-606) binding, 2 h;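 active means inhibition above about 30%, limit read from the data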
PABP polyA inh = PABP poly(A) RNA binding inhibitors, primary screen, biochemical, fluorescence polarization, uHTS | Polyadenylate-binding protein 1 (Homo sapiens), P11940 | inhibition, % at 35 µM | actives 1% (n = 290,000);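 further: calls also rest on retests at 20 µM and on dose response follow-up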
Large screens that a line does not name were inactive; [ ] = dose if it differs, or a comment. Unless noted, how the calls were made is not given here.

CCN(CC)C(=O)C(=O)N/N=C/c1cccs1	PERK inh 3.1
CC(NC(=O)CCNC(=O)c1ccc(Br)cc1)c1ccc(-n2ccnc2)cc1 (stereo unspecified)	none (no result: PERK inh, eIF4H inh, eIF4E 4G PPI, PABP polyA inh)
CC(C)CCNC(=O)C(C)N(C(=O)c1snc(C(N)=O)c1N)c1cnc2ccccc2c1 (stereo unspecified)	PABP polyA inh 50.7
Cc1cc(O)ccc1NC(=S)NC(=O)c1cncc(Br)c1	MLLE-PAM2 inh 43.6 (no result: PERK inh, eIF4E 4G PPI)
O=C(O)CCC(=O)N1N=C(c2ccco2)CC1c1cccs1 (stereo unspecified)	eIF4H inh 76, PABP polyA inh active
CCCCN(C)C(=O)Cn1nc(-c2ccc(Cl)cc2)ccc1=O	none (no result: PERK inh, eIF4E 4G PPI)
NC(=S)C(c1ccccc1)c1ncc(C(F)(F)F)cc1Cl (stereo unspecified)	MLLE-PAM2 inh 42 (no result: PERK inh, eIF4E 4G PPI)
c1coc(-c2nnc3sc(Cc4cccs4)nn23)c1	eIF4H inh 77, PABP polyA inh 64
O=C(NC(=S)Nc1ccccc1Cl)c1cncc(Br)c1	MLLE-PAM2 inh 43 (no result: PERK inh, eIF4E 4G PPI)
COc1ccc(NC(=S)NC(=O)c2csnn2)cc1	none
O=C(O)c1cccc(Nc2c3ccccc3nc3ccccc23)c1	none (no result: PERK inh, eIF4E 4G PPI)
O=C(CCNS(=O)(=O)c1cccs1)N1CCCCCC1	eIF4E 4G PPI 38.0
NC(=O)COC(=O)c1cccc2c1-c1ccccc1C2=O	eIF4H inh inconclusive, PABP polyA inh 52.7
CC(CC(=O)Nc1nnc(C(C)(C)C)s1)c1ccccc1 (stereo unspecified)	MLLE-PAM2 inh 48 (no result: PERK inh, eIF4E 4G PPI)
O=C(C1CCN(S(=O)(=O)c2cccnc2)CC1)N1CCN(c2cccc(Cl)c2)CC1	eIF4E 4G PPI 86
COc1cc([N+](=O)[O-])ccc1-c1ccc(/C=N/NC(N)=O)o1	PABP polyA inh 44
O=C(/C=C/c1ccco1)c1ccc(O)cc1	none (no result: MLLE-PAM2 inh)
CC(C)(C)n1cc(S(=O)(=O)c2ccccc2)[nH]c1=O	eIF4H inh active, PABP polyA inh 81
CCc1ccc(S(=O)(=O)/N=C2/C=C(Sc3ncn[nH]3)C(=O)c3ccccc32)cc1	MLLE-PAM2 inh 46, eIF4E 4G PPI 32[fluorescence artefact?]
CCOc1ccc(CNC(=O)CCSCc2ccccc2F)cc1OC	none
CC1CCCN(C(=O)CN2CCC(c3nc4ccc(Cl)cc4[nH]3)CC2)C1 (stereo unspecified)	eIF4H inh 91, PABP polyA inh 68
COc1cc(SC)ccc1C(=O)OC(C)C(=O)NC1CCCC1 (stereo unspecified)	none
COc1cccc2sc(Nc3nnc(-c4ccc(F)cc4)o3)nc12	none
O=C(CN1C(=O)NC2(CCCc3ccccc32)C1=O)N1CCc2ccccc2C1 (stereo unspecified)	none
CC1(OC(=O)C2CCCC2)C(=O)C=C2C=C(c3ccsc3)N(Cc3ccco3)C=C2C1=O (stereo unspecified)	eIF4H inh 94, PABP polyA inh 69 (no result: PERK inh)
CN(C)c1cccc(NC2=CC(=[N+]3CCOCC3)CC(C)(C)C2)c1	PABP polyA inh 58
O=Cc1ccc(O)cc1O	none (no result: PERK inh, eIF4E 4G PPI)
CCN(CC)S(=O)(=O)c1ccc(C)c(NC(=O)COC(=O)[C@@H]2CCCN2C(=O)c2cccs2)c1	none
CC(=O)N(C)c1ccc(NC(=S)Nc2ccccc2)cc1	none
COc1ccc(C(=O)N2CCc3c([nH]c4ccccc34)C2C(F)(F)F)cc1 (stereo unspecified)	none
COc1ccc(C(=O)NC(=S)NCc2cccnc2)cc1OC	none
COCCCN(C(=O)c1cc(-c2ccco2)nc2ccccc12)c1c(N)n(Cc2ccccc2)c(=O)[nH]c1=O	none (no result: PERK inh, eIF4H inh, eIF4E 4G PPI, PABP polyA inh)
Cc1ccc(NC(=S)Nc2ccc(F)cc2)cc1C	none (no result: PERK inh, eIF4E 4G PPI)
Brc1ccc(-c2csc(/N=C/N3CCCC3)n2)cc1	eIF4H inh active, PABP polyA inh 66.9
O=c1c2ccccc2nc(SCc2nc(-c3ccccc3)no2)n1-c1ccc(F)cc1	eIF4H inh 87, PABP polyA inh active
COc1nnc(-c2ccccc2)s1	MLLE-PAM2 inh 39
O=C(N/N=C/c1ccncc1)c1ccccc1	PERK inh 3.6
O=C(O)CCCCCN1C(=O)/C(=C/c2cn(-c3ccccc3)nc2-c2cccs2)SC1=S	none (no result: PERK inh, eIF4H inh, eIF4E 4G PPI, PABP polyA inh)
COc1ccc(CCN2C(=O)/C(=C\c3ccco3)SC2=S)cc1OC	eIF4H inh 63, PABP polyA inh active
CCCn1c(/C=C/c2ccccc2)nc2ccccc21	none
CCN(C(=O)COC(=O)c1cn(-c2ccccc2)nc1-c1ccccc1)C1CCS(=O)(=O)C1 (stereo unspecified)	none
CC(=O)n1c2ccccc2c2nc3ccccc3nc21	none (no result: PERK inh, eIF4E 4G PPI)
CC(=O)Nc1ccc(N2C(=O)CSC2c2ccc(F)cc2)cc1 (stereo unspecified)	eIF4H inh 97.8, PABP polyA inh 72.7
Cc1cc(C)cc(OCC(=O)N/N=C\c2cn(C)nc2C)c1	none
N#Cc1c(-c2ccco2)cc(-c2ccccc2)[nH]c1=O	eIF4H inh inconclusive, PABP polyA inh 101
O=C(/C=C/c1ccc(F)cc1)Nc1nc2ccccc2[nH]1	eIF4H inh active, PABP polyA inh 58.6 (no result: MLLE-PAM2 inh)
COc1ccc(C2=CC3=C(Br)C(=O)C(C)(O)C(=O)C3=CO2)cc1 (stereo unspecified)	PABP polyA inh 56 (no result: PERK inh)
Cc1ccc(N2C(=O)C3C4C=CC(CNC(=S)Nc5ccc(Cl)cc5)(O4)C3C2=O)cc1 (stereo unspecified)	none
O=C(CN1CCN(c2ccccn2)CC1)Nc1ccc(Oc2ccccc2)cc1	eIF4H inh active
CCOC(=O)c1c(C)n(-c2ccccc2)c2ccc(O)c(CN(C)C)c12	none
Cc1ccc2[nH]cc(C(=O)CN3CCN(c4ccccc4F)CC3)c2c1	none
COc1cc(C(C)=O)ccc1OCC(=O)N1CCCC1c1ccc2c(c1)OCCCO2 (stereo unspecified)	none (no result: PERK inh, eIF4H inh, eIF4E 4G PPI, PABP polyA inh)
CC(=O)c1c(C)oc2ccc(NS(=O)(=O)c3ccc(C)cc3)cc12	none (no result: PERK inh, eIF4E 4G PPI)
COc1ccccc1-n1c(N)c(C(N)=O)sc1=S	MLLE-PAM2 inh 41
COC1=C(c2ccccc2)C(=O)c2ccccc2C1=O	MLLE-PAM2 inh 49
Cn1c(=O)[nH]c2c(Cl)nccc21	none
Brc1ccc(OCc2cn3ccccc3n2)cc1	none
c1ccc2c(-c3nnc4n3CCCCC4)cc(-c3ccncc3)nc2c1	none
